Experimental data published in the supplement of paper PMC10849652.
Of roughly 7,900 targets only a part is listed; those with a hit were picked by preference. About 0.6% of all pairs of compound and target were hits.

The targets below were run with c1cn2cc(-c3ccc4cn[nH]c4c3)nc(Nc3ccc(N4CCOCC4)cc3)c2n1 [entospletinib] (assay: log2 fold change, soluble protein after heating vs DMSO (PISA); higher = thermal stabilisation; K562 cells, 10 uM, 30 min; active = over 0.2 and 3.5 SD of the protein, either way, in both replicates (recomputed)).
How it was run: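 K562 cells (2×10^6 cells/mL) were treated with 10 μM compound for 30 min, and aliquots were heated for 3 min over 48°C-58°C. Pooled aliquots were extracted in PBS with 0.5% NP-40 at 4°C, and the supernatant after 21,000xg for 90 min was measured by TMTpro 16plex LC-MS/MS with channel sums equalised. Reported thermal stability, relative to control samples and from duplicates, is a log2 fold change.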

Chain of UniProt P23276 (P23276 whole entry, looked up): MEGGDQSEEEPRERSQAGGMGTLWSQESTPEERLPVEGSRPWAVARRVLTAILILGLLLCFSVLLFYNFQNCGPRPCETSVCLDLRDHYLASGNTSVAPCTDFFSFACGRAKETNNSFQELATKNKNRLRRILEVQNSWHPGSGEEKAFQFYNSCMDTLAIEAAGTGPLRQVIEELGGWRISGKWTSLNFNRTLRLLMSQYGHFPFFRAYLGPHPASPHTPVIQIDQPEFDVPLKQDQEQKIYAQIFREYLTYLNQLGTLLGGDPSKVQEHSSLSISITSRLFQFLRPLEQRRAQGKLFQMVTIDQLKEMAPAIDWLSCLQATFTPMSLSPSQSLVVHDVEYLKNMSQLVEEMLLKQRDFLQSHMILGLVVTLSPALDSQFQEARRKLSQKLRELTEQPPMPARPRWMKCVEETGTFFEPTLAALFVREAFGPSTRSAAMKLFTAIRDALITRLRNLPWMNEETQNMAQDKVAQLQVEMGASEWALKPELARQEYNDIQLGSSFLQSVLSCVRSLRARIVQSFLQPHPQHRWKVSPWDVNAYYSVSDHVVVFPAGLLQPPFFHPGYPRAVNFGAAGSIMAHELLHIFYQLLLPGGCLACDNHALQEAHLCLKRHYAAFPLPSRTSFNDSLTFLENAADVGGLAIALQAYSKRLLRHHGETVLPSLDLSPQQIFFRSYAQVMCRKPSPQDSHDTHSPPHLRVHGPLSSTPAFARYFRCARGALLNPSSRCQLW
Chain of UniProt Q12905 (Q12905 whole entry, looked up): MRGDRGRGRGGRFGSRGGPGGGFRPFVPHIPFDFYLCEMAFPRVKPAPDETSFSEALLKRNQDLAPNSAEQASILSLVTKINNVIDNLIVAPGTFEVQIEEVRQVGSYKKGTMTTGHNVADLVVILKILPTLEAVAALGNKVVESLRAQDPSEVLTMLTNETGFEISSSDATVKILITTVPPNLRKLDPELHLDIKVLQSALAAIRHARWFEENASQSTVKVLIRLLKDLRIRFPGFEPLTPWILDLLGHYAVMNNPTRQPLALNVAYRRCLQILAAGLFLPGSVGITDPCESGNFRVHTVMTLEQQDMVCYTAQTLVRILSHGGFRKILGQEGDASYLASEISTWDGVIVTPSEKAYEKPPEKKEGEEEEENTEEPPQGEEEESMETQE
Chain of UniProt Q8N108 (Q8N108 whole entry, looked up): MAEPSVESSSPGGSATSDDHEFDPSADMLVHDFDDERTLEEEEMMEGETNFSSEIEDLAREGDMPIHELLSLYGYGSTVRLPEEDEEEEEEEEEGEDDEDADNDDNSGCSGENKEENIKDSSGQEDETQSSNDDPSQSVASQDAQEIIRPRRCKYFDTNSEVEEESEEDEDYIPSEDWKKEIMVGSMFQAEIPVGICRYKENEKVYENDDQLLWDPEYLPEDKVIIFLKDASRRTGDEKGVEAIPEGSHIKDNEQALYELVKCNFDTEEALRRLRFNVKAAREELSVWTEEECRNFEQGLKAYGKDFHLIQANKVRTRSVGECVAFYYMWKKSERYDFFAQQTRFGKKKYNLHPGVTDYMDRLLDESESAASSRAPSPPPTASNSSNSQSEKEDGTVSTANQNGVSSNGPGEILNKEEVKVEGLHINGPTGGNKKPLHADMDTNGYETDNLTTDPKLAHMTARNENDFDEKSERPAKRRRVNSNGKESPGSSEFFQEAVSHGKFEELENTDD
Chain of UniProt P50748 (P50748 whole entry, looked up): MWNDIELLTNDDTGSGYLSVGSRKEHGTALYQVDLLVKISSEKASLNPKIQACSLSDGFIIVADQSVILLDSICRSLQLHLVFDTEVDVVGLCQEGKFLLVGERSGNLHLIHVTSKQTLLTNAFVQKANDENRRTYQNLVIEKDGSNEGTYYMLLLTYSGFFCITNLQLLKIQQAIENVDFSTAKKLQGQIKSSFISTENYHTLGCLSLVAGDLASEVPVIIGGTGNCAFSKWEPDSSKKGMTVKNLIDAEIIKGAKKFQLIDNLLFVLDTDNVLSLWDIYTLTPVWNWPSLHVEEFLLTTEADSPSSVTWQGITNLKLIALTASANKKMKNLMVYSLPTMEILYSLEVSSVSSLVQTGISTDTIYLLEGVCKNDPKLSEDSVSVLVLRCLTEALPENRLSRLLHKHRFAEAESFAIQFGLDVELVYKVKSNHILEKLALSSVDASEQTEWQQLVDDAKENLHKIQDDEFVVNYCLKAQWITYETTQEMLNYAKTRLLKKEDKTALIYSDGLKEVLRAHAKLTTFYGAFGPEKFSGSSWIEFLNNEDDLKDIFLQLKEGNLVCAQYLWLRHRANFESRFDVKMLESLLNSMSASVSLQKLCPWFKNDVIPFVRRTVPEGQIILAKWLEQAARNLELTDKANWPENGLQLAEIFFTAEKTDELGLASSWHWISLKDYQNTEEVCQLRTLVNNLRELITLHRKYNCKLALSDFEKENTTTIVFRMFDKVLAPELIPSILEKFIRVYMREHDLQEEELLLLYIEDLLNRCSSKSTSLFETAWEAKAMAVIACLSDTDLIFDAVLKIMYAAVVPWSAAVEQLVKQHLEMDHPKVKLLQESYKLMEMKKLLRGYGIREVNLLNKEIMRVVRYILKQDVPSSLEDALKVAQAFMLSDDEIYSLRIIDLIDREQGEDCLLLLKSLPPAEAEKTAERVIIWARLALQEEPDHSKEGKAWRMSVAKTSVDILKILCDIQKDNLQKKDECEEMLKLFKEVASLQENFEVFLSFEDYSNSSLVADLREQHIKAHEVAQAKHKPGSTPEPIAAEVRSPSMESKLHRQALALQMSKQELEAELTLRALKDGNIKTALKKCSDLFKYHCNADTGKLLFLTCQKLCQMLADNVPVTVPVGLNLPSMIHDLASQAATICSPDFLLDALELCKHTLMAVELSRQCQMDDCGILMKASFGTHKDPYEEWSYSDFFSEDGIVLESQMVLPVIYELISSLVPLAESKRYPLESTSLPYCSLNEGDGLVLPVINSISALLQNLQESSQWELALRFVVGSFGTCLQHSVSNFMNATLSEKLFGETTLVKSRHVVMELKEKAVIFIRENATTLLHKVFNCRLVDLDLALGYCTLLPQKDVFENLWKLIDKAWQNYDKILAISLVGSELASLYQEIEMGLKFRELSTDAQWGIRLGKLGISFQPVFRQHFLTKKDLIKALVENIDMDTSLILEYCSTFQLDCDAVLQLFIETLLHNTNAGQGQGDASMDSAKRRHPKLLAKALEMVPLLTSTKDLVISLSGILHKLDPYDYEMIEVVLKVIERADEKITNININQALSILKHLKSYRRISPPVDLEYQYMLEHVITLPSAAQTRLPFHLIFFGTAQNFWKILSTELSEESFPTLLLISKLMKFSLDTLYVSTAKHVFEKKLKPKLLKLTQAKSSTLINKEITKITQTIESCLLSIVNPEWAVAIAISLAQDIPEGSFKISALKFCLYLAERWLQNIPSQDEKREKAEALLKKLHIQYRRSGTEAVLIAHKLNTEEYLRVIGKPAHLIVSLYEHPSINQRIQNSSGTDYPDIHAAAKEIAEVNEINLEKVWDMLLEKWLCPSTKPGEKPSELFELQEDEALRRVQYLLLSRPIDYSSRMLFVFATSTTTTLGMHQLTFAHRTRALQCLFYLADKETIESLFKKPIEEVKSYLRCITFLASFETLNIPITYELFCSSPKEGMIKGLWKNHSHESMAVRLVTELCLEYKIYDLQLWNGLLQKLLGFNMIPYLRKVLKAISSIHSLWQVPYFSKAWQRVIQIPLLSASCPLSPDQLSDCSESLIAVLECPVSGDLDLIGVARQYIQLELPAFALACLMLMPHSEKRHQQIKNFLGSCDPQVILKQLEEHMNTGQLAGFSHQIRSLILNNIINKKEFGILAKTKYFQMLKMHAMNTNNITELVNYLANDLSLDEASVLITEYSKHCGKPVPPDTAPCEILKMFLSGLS
Chain of UniProt Q7L590 (Q7L590 whole entry, looked up): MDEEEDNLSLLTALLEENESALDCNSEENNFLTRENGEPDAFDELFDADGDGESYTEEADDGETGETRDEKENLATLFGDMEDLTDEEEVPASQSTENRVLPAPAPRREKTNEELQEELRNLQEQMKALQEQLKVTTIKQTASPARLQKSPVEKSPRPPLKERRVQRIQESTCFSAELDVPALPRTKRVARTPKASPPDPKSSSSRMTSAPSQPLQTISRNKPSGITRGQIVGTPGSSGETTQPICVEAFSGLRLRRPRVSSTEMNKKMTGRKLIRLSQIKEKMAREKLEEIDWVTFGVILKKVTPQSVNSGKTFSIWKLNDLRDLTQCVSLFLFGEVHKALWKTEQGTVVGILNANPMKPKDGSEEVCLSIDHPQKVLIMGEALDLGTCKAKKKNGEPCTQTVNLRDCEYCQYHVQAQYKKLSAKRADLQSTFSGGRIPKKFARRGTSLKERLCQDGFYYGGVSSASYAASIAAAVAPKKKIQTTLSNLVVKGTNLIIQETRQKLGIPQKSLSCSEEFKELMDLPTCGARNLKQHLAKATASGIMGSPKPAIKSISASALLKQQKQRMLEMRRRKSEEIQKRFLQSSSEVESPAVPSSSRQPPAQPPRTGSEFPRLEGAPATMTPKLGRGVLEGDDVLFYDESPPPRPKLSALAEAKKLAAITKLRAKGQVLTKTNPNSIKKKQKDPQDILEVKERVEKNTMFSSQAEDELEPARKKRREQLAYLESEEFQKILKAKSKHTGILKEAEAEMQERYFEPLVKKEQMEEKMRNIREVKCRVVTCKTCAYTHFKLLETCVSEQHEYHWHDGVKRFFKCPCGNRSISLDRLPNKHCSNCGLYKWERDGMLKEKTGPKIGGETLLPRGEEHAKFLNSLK
Chain of UniProt P46734 (P46734 whole entry, looked up): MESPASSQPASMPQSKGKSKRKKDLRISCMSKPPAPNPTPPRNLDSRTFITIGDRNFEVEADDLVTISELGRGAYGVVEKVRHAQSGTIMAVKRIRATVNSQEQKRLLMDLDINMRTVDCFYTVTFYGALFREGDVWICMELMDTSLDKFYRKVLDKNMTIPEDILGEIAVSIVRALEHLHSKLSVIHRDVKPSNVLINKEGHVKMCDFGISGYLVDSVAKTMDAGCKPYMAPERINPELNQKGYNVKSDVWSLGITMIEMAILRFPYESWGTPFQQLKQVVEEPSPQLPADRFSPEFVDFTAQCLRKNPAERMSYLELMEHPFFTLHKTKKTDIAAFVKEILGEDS

log2 fold change, inactive:
MAP2K3 isoform 3 (UniProt P46734) 0.013
MICU1 isoform 3 (UniProt Q9BPX6) 0.049
MCM10 (UniProt Q7L590) -0.04
KEL (UniProt P23276) -0.023
ILF2 (UniProt Q12905) -0.103
KCT2 (UniProt Q8NC54) 0.022
KNTC1 (UniProt P50748) 0
MAN2B2 (UniProt Q9Y2E5) 0.004
MIER1 isoform 12 (UniProt Q8N108) -0.002
MED1 (UniProt Q15648) 0.019
